Here are results for 16 molecules from the supplement of paper PMC12632987.

T1: USP38, Q8NB14
T1 chain: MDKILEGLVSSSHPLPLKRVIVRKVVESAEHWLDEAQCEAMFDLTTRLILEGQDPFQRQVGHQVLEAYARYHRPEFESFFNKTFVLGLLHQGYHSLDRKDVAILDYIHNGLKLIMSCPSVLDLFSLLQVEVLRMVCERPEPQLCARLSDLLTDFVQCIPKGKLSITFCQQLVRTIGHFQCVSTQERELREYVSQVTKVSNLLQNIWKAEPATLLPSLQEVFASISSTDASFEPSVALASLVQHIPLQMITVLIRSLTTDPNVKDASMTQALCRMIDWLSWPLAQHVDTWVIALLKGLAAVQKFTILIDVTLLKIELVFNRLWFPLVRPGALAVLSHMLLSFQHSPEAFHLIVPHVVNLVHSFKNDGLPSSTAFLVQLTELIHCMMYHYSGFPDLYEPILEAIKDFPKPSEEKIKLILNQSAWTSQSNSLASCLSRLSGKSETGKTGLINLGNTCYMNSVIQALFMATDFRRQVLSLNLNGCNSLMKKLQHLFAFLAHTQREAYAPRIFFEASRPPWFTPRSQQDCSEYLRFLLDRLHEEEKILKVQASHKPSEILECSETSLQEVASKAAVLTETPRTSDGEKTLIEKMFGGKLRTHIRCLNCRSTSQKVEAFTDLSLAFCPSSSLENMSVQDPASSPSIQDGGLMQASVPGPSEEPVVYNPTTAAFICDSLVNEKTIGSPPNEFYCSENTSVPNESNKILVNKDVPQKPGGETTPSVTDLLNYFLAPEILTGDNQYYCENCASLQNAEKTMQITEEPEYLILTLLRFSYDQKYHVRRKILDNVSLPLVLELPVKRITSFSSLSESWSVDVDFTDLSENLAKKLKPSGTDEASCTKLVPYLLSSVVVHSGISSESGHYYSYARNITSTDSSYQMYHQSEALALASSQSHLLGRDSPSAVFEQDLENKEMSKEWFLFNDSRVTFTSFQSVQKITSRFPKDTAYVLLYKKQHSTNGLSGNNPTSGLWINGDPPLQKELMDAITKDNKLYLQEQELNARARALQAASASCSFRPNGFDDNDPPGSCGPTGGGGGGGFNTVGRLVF

B1: usp_38_diff_out_22_74_485 (protein)
chain: SAEEEANAALRAEIDAKVADWNKYREEAERRIEEAIAAGRYREARRLLAELDDKTTDLIIWLNKQALANGAIHDYALAKAEEIRKKTTEVVERAEARLAA
B2: usp_38_diff_out_22_74_482 (protein)
chain: SAEAEAVAATKAEIEKLTAETLKKLDELYKEAKKYIEAGDYKNARRKLAEMDDLVTETVIYLNKVALAEGAVHDLALAKANEIRKKATEINEELEKLLKE
B3: usp_38_diff_out_21_100_459 (protein)
chain: MEEIKKEIKEELEKAEKALKEAIKLLKEGAKKEEILKKLDEALSHLVRAQYLAAKISFELAHKISEIIDIVQEAKKLLDTDKEKALELLEKALKELKELK
B4: usp_38_diff_out_22_74_486 (protein)
chain: SAEAEEVAKIKAEIDKLVAELNAYLEKAKEEAEKAIAAGRLREARRIRAEMDDKVTDAIITLNKIALANGAIHDYALAKAQEIRDKSTKVFEEIDARLAA
B5: usp_38_diff_out_22_74_484 (protein)
chain: SAEEEETEKLRKEIEERKAETLARLEELRAAARAALAAGDERAARRLLAELDDLVTDTVIWLNKVALAHGAIHDYALETALEIRERATAIVAELEAALAA
B6: usp_38_diff_out_22_74_487 (protein)
chain: SAAEKAQEEAKKKLEELLKEFNEELEKYLKEAKKAIEAGNLKEARRILGEFTSKFAELSSKIAKAAWEAELPLDEIQKIMTDLTKKAAEAVKEMEEAIKA
B7: usp_38_diff_out_22_164_477 (protein)
chain: MEEKIKKEVKEKIEKIAEETKKKIDELFAEAKANPEKKEEYIKKARMLLIESNKEIKEYIEKTVKENNLSEETKEELNSHATVQNLKVLNYLDEKIEELK
B8: usp_38_diff_out_20_123_457 (protein)
chain: MEKLKAEAEALLKRAEALLENAKQILKFVKAGVLSEEQVEEHIEMIEEHIKYLEEELKKLKAAAPELKELLEKVEKAIKETKKVREEIKKELEKRRKEKE
B9: usp_38_diff_out_20_123_458 (protein)
chain: SSEALERAERLLRQAEQLLENAEQILKFVKAGALSEETVEEHIKFIETHIKYLEEELERLEEEHPELEELLERIREILERTRKVLEEIKKALEKRRKEKE
B10: usp_38_diff_out_24_27_497 (protein)
chain: EEEKKEKLEKLIKKFEEILKLAKEAVGADLATRIRLSREIDELLEEARKLAEELGIEEVKKIVTEVAVKASIVLSGSEEMEEAIEEIEKLIEEAKKLLEE
B11: usp_38_diff_out_22_74_483 (protein)
chain: SAEEAETEALKKEIDEKVKKTKEELDRLRAEAKAAIAAGRYREARRLLAEMDDLVTDTVIWLNKVALAHGAVHDYALAKANEIREYATKINAELEALLEA
B12: usp_38_diff_out_22_164_481 (protein)
chain: KEEEIKEKLKKEIEEKIKETKKELDKLFAKAKADPEKKEEYIKEARMLLIKTQKELLELIEKTVKENNLSEETKEELRSFLTVQMLKLLNYLDEKEEELK
B13: usp_38_diff_out_22_164_479 (protein)
chain: SEEEILEKLKEEIEKLAEETKKKLEELAKKAKENPEKKEEYLKQMRMLVIQTQQKMGDLIDEAAKKYNLSEETVEELRSHRTVQSLKVLNYLDELEKELE
B14: usp_38_diff_out_22_164_478 (protein)
chain: SEEEILKKVKEELEKLAEETKKELDKLFEEAKANPEKKEEYIQEAQMLIIKTQKEMNDYIEETVKKYNLSEETKEELKSHRTVLNLKVLNYLDEKIEELK
B15: usp_38_diff_out_24_27_495 (protein)
chain: EEEKKKLLEKLIEKFEKILELAKKAVGADLATRIKLSSEIDELLEEARKLAKELGIPEVEKLVTQVAIQASIVLSGSEEMEEAIKEIEKIIEELKKLLKE
B16: usp_38_diff_out_23_30_488 (protein)
chain: SPLEEAKKRLREAAEKARKEATEIKKKAEELKKKAENEYLKALANQVIDAANDFIEDLDIWLSRIDEYDEARLLRLTEYVEASLAHLKQLYEDLLKEFKK

This experiment has as its target T1, USP38, Q8NB14. Description: median log2 fold change of GCK-ALFA target abundance (FLAG IP / Myc IP barcode read proportion) (log2 ratio); each designed protein is fused to an ALFA-tag nanobody in HEK293 cells to bring the named protein to FLAG-tagged glucokinase (GCK); Myc marks an untargeted standard; higher = target protein stabilised (more abundant). Conditions: target protein: 3xFLAG-MCP-GCK-ALFA reporter; HEK293 landing pad (RPLP). A digest of the protocol:
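HEK293 landing-pad cells received a recombined binder library fused to the ALFA nanobody and were induced with 2 μg mL^−1 doxycycline, then transfected with a plasmid encoding a FLAG-tagged target and a Myc-tagged standard. Lysates were collected after 48 h for anti-FLAG and anti-Myc immunoprecipitation, and the circular RNA barcodes were reverse transcribed, amplified and sequenced. Target abundance for each binder is the median log2 ratio of FLAG to Myc barcode read proportions. Barcodes had to reach a proportion of at least 10^−7 in both replicates, each binder needed at least 3 barcodes per replicate, a pseudocount of 10^−6 was applied, and the two replicates were pooled.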
Take B1: the “median log2 fold change” value is -0.0773.

For B2, the “median log2 fold change” value stood at 0.312.

As to B3, the “median log2 fold change” value is -0.0676.

Regarding B4, the “median log2 fold change” value was -0.198.

On to B5, for which the “median log2 fold change” value came to 0.0294.

On to B6, for which the “median log2 fold change” value was -0.392.

B7: the “median log2 fold change” value was 0.309.

Regarding B8, the “median log2 fold change” value turned out to be 0.24.

As for B9, the “median log2 fold change” value is 0.0141.

With B10, the “median log2 fold change” value worked out at 0.276.

Take B11: the “median log2 fold change” value came to 0.0676.

As for B12, the “median log2 fold change” value is -0.692.

In the case of B13, the “median log2 fold change” value came to 0.177.

On to B14, for which the “median log2 fold change” value is 0.187.

As for B15, the “median log2 fold change” value worked out at 0.368.

As for B16, the “median log2 fold change” value amounted to 0.13.
